Source: PubChem BioAssay
Compounds with a hit are over-represented: about 0.78% of the library has one in this group of screens.
BLM helicase inh: qHTS Assay for Inhibitors of Bloom's syndrome helicase (BLM). recombinant BLM DNA unwinding, fluorescence dequenching. Potency, µM (doses to about 56.1 µM), without a hit: top-dose activity change, negative = inhibition, hits mostly inhibitors. RecQ-like DNA helicase BLM (Homo sapiens), P54132. actives 0.2% (n = 350,000);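 also: plate controls were vehicle for no effect and no enzyme for full effect; nearly all actives have a fitted effect of over 35% in size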
Target sequence (P54132 whole entry, looked up): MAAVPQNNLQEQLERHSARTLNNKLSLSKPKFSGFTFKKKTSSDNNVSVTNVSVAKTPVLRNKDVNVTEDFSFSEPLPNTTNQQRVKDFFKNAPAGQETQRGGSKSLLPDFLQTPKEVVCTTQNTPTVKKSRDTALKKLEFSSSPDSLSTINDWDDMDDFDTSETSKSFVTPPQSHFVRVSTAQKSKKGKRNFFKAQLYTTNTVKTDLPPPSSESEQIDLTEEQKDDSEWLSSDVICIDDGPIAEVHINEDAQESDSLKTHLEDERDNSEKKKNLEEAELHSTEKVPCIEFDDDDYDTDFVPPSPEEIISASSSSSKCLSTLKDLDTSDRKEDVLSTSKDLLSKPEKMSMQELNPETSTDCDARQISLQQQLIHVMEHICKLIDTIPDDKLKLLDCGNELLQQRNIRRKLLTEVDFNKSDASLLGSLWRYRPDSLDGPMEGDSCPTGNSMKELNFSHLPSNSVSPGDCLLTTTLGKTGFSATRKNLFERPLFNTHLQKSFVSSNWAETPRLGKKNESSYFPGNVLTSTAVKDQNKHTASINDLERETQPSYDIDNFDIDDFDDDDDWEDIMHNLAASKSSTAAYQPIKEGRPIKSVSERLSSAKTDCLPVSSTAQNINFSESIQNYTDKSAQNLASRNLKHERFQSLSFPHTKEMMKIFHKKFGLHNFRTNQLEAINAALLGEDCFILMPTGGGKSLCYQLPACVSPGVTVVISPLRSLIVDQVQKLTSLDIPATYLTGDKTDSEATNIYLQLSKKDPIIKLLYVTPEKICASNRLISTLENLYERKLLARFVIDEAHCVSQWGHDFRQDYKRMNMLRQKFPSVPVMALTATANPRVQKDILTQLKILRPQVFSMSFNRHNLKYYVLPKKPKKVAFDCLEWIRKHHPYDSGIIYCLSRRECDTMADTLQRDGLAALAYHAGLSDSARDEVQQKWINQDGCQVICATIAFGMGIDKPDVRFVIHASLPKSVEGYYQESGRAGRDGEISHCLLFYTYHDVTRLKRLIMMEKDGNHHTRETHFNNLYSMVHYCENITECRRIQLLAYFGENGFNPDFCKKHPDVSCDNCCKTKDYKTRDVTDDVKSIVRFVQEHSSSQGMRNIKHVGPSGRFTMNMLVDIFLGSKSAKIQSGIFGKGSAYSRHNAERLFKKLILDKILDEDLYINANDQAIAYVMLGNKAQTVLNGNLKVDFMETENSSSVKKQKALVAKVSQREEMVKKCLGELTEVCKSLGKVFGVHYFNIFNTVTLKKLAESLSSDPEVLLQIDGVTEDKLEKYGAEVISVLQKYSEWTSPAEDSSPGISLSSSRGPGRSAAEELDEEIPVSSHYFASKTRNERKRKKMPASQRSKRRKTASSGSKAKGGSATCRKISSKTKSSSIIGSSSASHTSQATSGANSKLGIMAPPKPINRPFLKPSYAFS
APE1 inh-1: qHTS Assay for Inhibitors of the Human Apurinic/apyrimidinic Endonuclease 1 (APE1); DNA repair nuclease/redox regulator APEX1 (Homo sapiens), P27695; recombinant APE1, TAMRA/BHQ-2 abasic DNA cleavage fluorescence; Potency, µM (highest dose often 65.8 µM), inactives show at the highest dose activity change, negative = inhibition, actives largely listed as inhibitors; actives 0.35% (n = 350,000); AID 2517, 2012;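 also: plate controls were vehicle for no effect and reference inhibitor for full effect; nearly all actives have a fitted effect of over 55% in size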
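Substrate: short duplex with […] THF abasic site, 5'-TAMRA and 3'-BHQ-2, 50 nM final. APE1 at 0.75 nM, preincubated 15 min RT with compound. Fluorescence increase from first to third read measured activity.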
L3MBTL1 inh-1: qHTS Assay for the Inhibitors of L3MBTL1; Lethal(3)malignant brain tumor-like protein 1 (Homo sapiens), Q9Y468; AlphaScreen L3MBTL1–H3K9me1 peptide binding; Potency, µM (top dose mostly 57.1 µM), without a hit: at the top dose activity, negative = inhibition, hits mostly inhibitors; actives 0.66% (n = 230,000); AID 485360, 2010; also: % is scaled to controls: 0 for no effect and ±100 for the full control effect; nearly all actives have a fitted effect of over 60% in size
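First, the protein-peptide complex forms for 30 min at room temperature (L3MBTL1 50 nM, biotinylated H3K9me1 peptide 75 nM). Next, compounds are pin-transferred and incubated 30 min. Finally, AlphaScreen beads are added and read after 30 min.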
RECQ1 inh-1: qHTS Assay for Inhibitors of RecQ-Like Dna Helicase 1 (RECQ1) | RECQ1 DNA unwinding, red fluorescence kinetic read | Potency, µM (series often up to 57.3 µM), inactives show at the top dose activity, negative = inhibition, hits mostly inhibitors | actives 0.54% (n = 240,000);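 also: plate controls were vehicle for no effect and no enzyme for full effect; nearly all actives have a fitted effect of over 30% in size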
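RECQ1T1 50 nM; forked duplex (20 bp + 30-nt ss tails) 200 nM, ATP 2 mM final; pH 8.0, 2 mM MgCl2, 2.5 ug/ml poly(dI-dC); 15 min compound preincubation; discontinuous kinetic read over 2 h at RT.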
APE1 dye cs: Counterscreen for APE1 Inhibitors: Fluorescent Dye Displacement Assay | AID 2564, 2010 | DNA fluorescent dye displacement counterscreen, fluorescence | actives 7% (n = 480) | Potency, µM (highest dose often 28.5 µM), for the others: at the highest dose activity change, negative = inhibition, usual class: inhibitors | shares compounds with APE1 inh-1;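 also: loss of thiazole orange fluorescence as the dye is displaced from duplex DNA; 0% = ThO with dsDNA and no compound and -100% = ThO without dsDNA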
Endo IV inh: Counterscreen for APE1 Inhibitors: qHTS Assay for Inhibitors of Endonuclease IV. shares compounds with APE1 inh-1. E. coli Endo IV, fluorogenic AP-site DNA cleavage. Potency, µM (highest dose often 27.1 µM), without a hit: at the top dose activity change, negative = inhibition, usual class: inhibitors. actives 4% (n = 560). AID 2565, 2010;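 also: plate controls were uninhibited enzyme wells for no effect and no enzyme buffer wells for full effect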
APE1 inh-2: Confirmation qHTS Assay for Inhibitors of the Human Apurinic/apyrimidinic Endonuclease 1 (APE1) | shares compounds with APE1 inh-1 | purified APE1, fluorogenic abasic-site DNA cleavage | Potency, µM (highest dose often 57.1 µM), for inactives: top-dose activity change, negative = inhibition, usual class: inhibitors | actives 44% (n = 750) | AID 2572, 2010; also: % is scaled to controls: 0 for no effect and ±100 for the full control effect; nearly all actives have a fitted effect of over 30% in size
APE1 FP inh: qHTS FP-Based Assay for Inhibitors of the Human Apurinic/apyrimidinic Endonuclease 1 (APE1); shares compounds with APE1 inh-1; APE1 binding to TAMRA-labelled double-stranded DNA, fluorescence polarization displacement; Potency, µM (highest dose often 28.5 µM), for inactives: top-dose activity, negative = inhibition, most hits filed as inhibitors; actives 7% (n = 480); AID 2573, 2010; also: % is scaled to controls: 0 for no effect and ±100 for the full control effect
RECQ1 inh conf: Confirmation qHTS Assay for Inhibitors of RecQ-Like Dna Helicase 1 (RECQ1); shares compounds with RECQ1 inh-1; RECQ1 helicase DNA unwinding, fluorescence; Potency, µM (doses to about 229 µM), for the others: at the top dose activity change, negative = inhibition, usual class: inhibitors; actives 28% (n = 610); AID 2708, 2010; also: % is scaled to controls: 0 for no effect and ±100 for the full control effect; nearly all actives have a fitted effect of over 45% in size
RECQ1 inh-2: Confirmation qHTS Assay for Inhibitors of RecQ-Like Dna Helicase 1 (RECQ1) - Round 2 Cherry Picks | shares compounds with RECQ1 inh-1 | recombinant RECQ1 DNA unwinding, red fluorescence | Potency, µM (series often up to 119 µM), for inactives: at the highest dose activity, negative = inhibition, actives largely listed as inhibitors | actives 15% (n = 1,100); also: % is scaled to controls: 0 for no effect and ±100 for the full control effect; nearly all actives have a fitted effect of over 50% in size
L3MBTL1 inh-2: qHTS Assay for the Inhibitors of L3MBTL1: Hit Validation | shares compounds with L3MBTL1 inh-1 | L3MBTL1 methyl-lysine binding inhibition, biochemical qHTS | Potency, µM, usual class: inhibitors | actives 91% (n = 500); also: nearly all actives have a fitted effect of over 70% in size
AlphaScreen ctr2: qHTS Assay for the Inhibitors of L3MBTL1: Hit Validationin AlphaScreen Counterscreen | shares compounds with L3MBTL1 inh-1 | AlphaScreen counterscreen, signal inhibition | Potency, µM (series often up to 57.1 µM), without a hit: top-dose activity change, negative = inhibition, most hits filed as inhibitors | 500 tested, under 10 active; also: 0% is about no effect
* hit, by the source's call; i = inactive; ? = inconclusive; . = no result shown; ! = repeats disagree; [ ] = another dose, or the depositor's remark. Calls follow the shape of the dose curve; as a rule, active = well fitted curve in the direction sought with a large enough effect; inconclusive = small, poorly fitted or top-dose-only effect, or another doubt; inactive = no such curve, though single readings can be large; an effect the other way counts as inactive or inconclusive. Potency is read from the fitted curve at half-maximal effect.

SMILES | BLM helicase inh | APE1 inh-1 | L3MBTL1 inh-1 | RECQ1 inh-1 | Endo IV inh | APE1 inh-2 | L3MBTL1 inh-2 | AlphaScreen ctr2 | others
CC(=O)OCC1=C(C(=O)O)N2C(=O)[C@@H](NC(=O)CSc3ccncc3)[C@H]2SC1 | . | 25µM*! | 16µM* | -13% | 16µM* | 7.9µM* | 3* | 7%
CC(C)(C)c1ccc(C(=O)CS(=O)(=O)c2ccccc2)cc1 | -6% | 14% | 10% | ? | . | . | . | . | RECQ1 inh-2=-15%
CCC(Sc1nncn2c1cc1occc12)C(=O)Nc1ccc(C)c(Cl)c1 (configuration not stated) | -10% | . | . | . | . | . | . | .
O=C(NCC1CCCO1)c1cc(-c2ccco2)nc2ccccc12 (configuration not stated) | -14% | ? | ? | -4% | . | . | . | .
O=C(O)c1cccc(-n2cccc2/C=C2/NC(=O)N(Cc3ccccc3F)C2=O)c1 | -6% | 13µM* | 32µM* | ? | . | ? | 6* | 9%
O=S(=O)(c1ccccc1)c1nnn2c1nc(NCc1ccccc1)c1cc(Cl)ccc12 | -4% | . | . | . | . | . | . | .
O=C1CC(c2ccccc2)Oc2cc(O)cc(O)c21 (configuration not stated) | -5% | ? | . | i | . | . | . | .
Cc1ccc(-c2noc(C3CCCN(S(=O)(=O)c4ccc5ccccc5c4)C3)n2)o1 (configuration not stated) | -10% | -2% | . | -1% | . | . | . | .
Cc1c(C(=O)OCc2ccccc2)[nH]c2c1C(=O)CC(c1ccco1)C2 (configuration not stated) | -24% | 25µM* | 25µM* | 32µM* | 3% | 14µM* | 15* | 10% | APE1 dye cs=6%;APE1 FP inh=-40%;RECQ1 inh-2=?
Cc1cc(NC(=O)Cc2cccs2)no1 | ? | 28µM* | 28µM* | 25µM* | ? | 7.9µM* | 3.4* | -20% | APE1 dye cs=?;APE1 FP inh=-85%;RECQ1 inh-2=?
O=C(O)CC/C(=C\c1ccc(N2CCCC2)c([N+](=O)[O-])c1)c1nc2ccccc2s1 | ? | ? | -26% | ? | . | . | . | . | RECQ1 inh-2=?
O=C(O)c1ccc(-c2ccc(/C=C3\NC(=O)N(Cc4ccc(Cl)cc4)C3=O)o2)cc1Cl | 30% | ? | 5.6µM* | ? | . | 16µM* | 0.75* | 3%
COCCOC(=O)c1[nH]c2c(c1C)C(=O)CC(c1ccco1)C2 (configuration not stated) | ? | 18µM* | 32µM* | 35µM* | 4% | 7.9µM* | 15* | -1% | APE1 dye cs=-9%;APE1 FP inh=-29%;RECQ1 inh-2=?
C=C(C)CCOC(=O)C(CC(=O)O)NCc1ccco1 (configuration not stated) | -4% | ? | 28µM* | -5% | . | ? | 9.5* | 14%
O=C(CSc1ccsc1[N+](=O)[O-])Nc1cccc(F)c1 | -21% | ? | 28µM* | ? | 18% | 14µM* | 7.5* | -4% | APE1 dye cs=?;APE1 FP inh=-20%
Nc1cc2sc(-c3ccc(C(=O)O)cc3)nc2cc1Cl | -9% | -9% | 12% | -6% | . | . | . | .
Cc1cc(=O)n2[nH]c(-c3ccc(F)cc3)cc2n1 | 3% | -10% | -3% | i | . | . | . | .
Cc1cccc(C)c1NC(=O)CSc1nnc(-c2ccco2)c(-c2ccco2)n1 | 6% | 16µM* | 2.8µM* | 14µM* | -2% | 3.5µM* | 2.7* | -29% | APE1 dye cs=?;APE1 FP inh=-23%
COc1ccccc1-c1csc(NC(=O)c2cc(-c3cccs3)nc3ccccc23)n1 | -15% | 15% | -9% | ? | . | . | . | . | RECQ1 inh-2=-13%
COc1ccccc1N1C(=O)CC(Nc2ccc(N3CCOCC3)cc2)C1=O (configuration not stated) | -21% | 4% | -14% | -21% | . | . | . | .
Cc1ccc(NC(=O)CN2C(=O)N/C(=C/c3cccn3-c3ccc(C(=O)O)cc3)C2=O)cc1 | ? | 1.1µM* | 2.2µM* | 7.9µM* | . | 1.3µM* | 0.47* | ? | RECQ1 inh conf=20µM*
O=C(Cc1cccs1)N/N=C/C=C\c1ccco1 | -15% | -7% | -21% | ? | . | . | . | .
